# The entries come from a sample that favours the strongest signals as a whole.
# B1: PEB1 (Campylobacter jejuni), Q0P9X8 (protein)
# chain: MVFRKSLLKLAVFALGACVAFSNANAAEGKLESIKSKGQLIVGVKNDVPHYALLDQATGEIKGFEVDVAKLLAKSILGDDKKIKLVAVNAKTRGPLLDNGSVDAVIATFTITPERKRIYNFSEPYYQDAIGLLVLKEKKYKSLADMKGANIGVAQAATTKKAIGEAAKKIGIDVKFSEFPDYPSIKAALDAKRVDAFSVDKSILLGYVDDKSEILPDSFEPQSYGIVTKKDDPAFAKYVDDFVKEHKNEIDALAKKWGL
# Assays:
# Experiment in all cases: glycan array binding signal (z-score within array); higher = stronger binding
# Details in all cases: glycan notation: IUPAC condensed, linker removed
# [1] = biological target: Fuc(a1-2)Gal(b1-4)Glc
# Outline: (§1)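 The binding signal is a Z-score computed within each array. Data were drawn from 3228 arrays in the Consortium for Functional Glycomics database, restricted to those with a known protein sequence. Scores were averaged over arrays of the same protein sequence at different concentrations or buffers, and over linkers, and negative values can be taken as non-binding.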
# [2] = biological target: Fuc(a1-2)Gal(b1-4)GlcNAc6S
# Outline: as §1
# [3] = biological target: Fuc(a1-2)Gal6S(b1-4)GlcNAc
# Outline: as §1
# [4] = biological target: Fuc(a1-2)[GalNAc(a1-3)]Gal(b1-4)GlcNAc(b1-2)Man(a1-3)[Fuc(a1-2)[GalNAc(a1-3)]Gal(b1-4)GlcNAc(b1-2)Man(a1-6)]Man(b1-4)GlcNAc(b1-4)GlcNAc
# Outline: as §1
# [5] = biological target: Fuc(a1-3)[Gal(b1-4)]GlcNAc(b1-2)Man(a1-3)[Fuc(a1-3)[Gal(b1-4)]GlcNAc(b1-2)Man(a1-6)]Man(b1-4)GlcNAc(b1-4)GlcNAc
# Outline: as §1
# [6] = biological target: Fuc(a1-3)[Gal(b1-4)]GlcNAc(b1-4)Gal(b1-4)[Fuc(a1-3)]GlcNAc
# Outline: as §1
# [7] = biological target: Gal(a1-3)Gal(b1-3)[Fuc(a1-4)]GlcNAc(b1-2)Man(a1-3)[Gal(a1-3)Gal(b1-3)[Fuc(a1-4)]GlcNAc(b1-2)Man(a1-6)]Man(b1-4)GlcNAc(b1-4)GlcNAc
# Outline: as §1
# [8] = biological target: Gal(a1-4)Gal(b1-4)GlcNAc(b1-2)Man(a1-3)[Gal(a1-4)Gal(b1-4)GlcNAc(b1-2)Man(a1-6)]Man(b1-4)GlcNAc(b1-4)GlcNAc
# Outline: as §1
# [9] = biological target: Gal(b1-2)Gal
# Outline: as §1
# [10] = biological target: Gal(b1-3)[Fuc(a1-4)]GlcNAc(b1-2)Man(a1-3)[Gal(b1-3)[Fuc(a1-4)]GlcNAc(b1-2)Man(a1-6)]Man(b1-4)GlcNAc(b1-4)GlcNAc
# Outline: as §1
# [11] = biological target: Gal(b1-3)[Neu5Ac(a2-6)]GalNAc
# Outline: as §1
# [12] = biological target: Gal(b1-4)GlcNAc(b1-2)Man(a1-3)[Gal(b1-4)GlcNAc(b1-2)Man(a1-6)]Man(b1-4)GlcNAc(b1-4)[Fuc(a1-6)]GlcNAc
# Outline: as §1
# [13] = biological target: Gal(b1-4)GlcNAc(b1-3)Gal(b1-3)GlcNAc
# Outline: as §1
# [14] = biological target: Gal(b1-4)GlcNAc(b1-3)Gal(b1-4)Glc
# Outline: as §1
# [15] = biological target: Gal(b1-4)GlcNAc(b1-6)Gal(b1-4)GlcNAc
# Outline: as §1
# [16] = biological target: Gal3S(b1-4)Glc
# Outline: as §1
# [17] = biological target: Gal3S(b1-4)[Fuc(a1-3)]Glc6S
# Outline: as §1
# [18] = biological target: GalNAc(b1-4)GlcNAc(b1-2)Man(a1-3)[GalNAc(b1-4)GlcNAc(b1-2)Man(a1-6)]Man(b1-4)GlcNAc(b1-4)GlcNAc
# Outline: as §1
# [19] = biological target: GlcNAc(a1-4)Gal(b1-4)GlcNAc
# Outline: as §1
# [20] = biological target: Kdn(a2-3)Gal(b1-4)[Fuc(a1-3)]GlcNAc
# Outline: as §1
# [21] = biological target: Man(a1-2)Man(a1-6)[Man(a1-3)]Man(a1-6)[Man(a1-2)Man(a1-2)Man(a1-3)]Man
# Outline: as §1
# [22] = biological target: Neu5Ac(a2-3)Gal(b1-3)GlcNAc(b1-3)Gal(b1-4)GlcNAc
# Outline: as §1
# [23] = biological target: Neu5Ac(a2-3)Gal(b1-3)[Fuc(a1-4)]GlcNAc(b1-3)Gal(b1-4)[Fuc(a1-3)]GlcNAc
# Outline: as §1
# [24] = biological target: Neu5Ac(a2-3)Gal(b1-4)GlcNAc(b1-3)Gal(b1-4)[Fuc(a1-3)]GlcNAc
# Outline: as §1
# [25] = biological target: Neu5Ac(a2-3)Gal(b1-4)[Fuc(a1-3)]GlcNAc(b1-3)Gal(b1-4)GlcNAc
# Outline: as §1
# [26] = biological target: Neu5Ac(a2-3)Gal(b1-4)[Fuc(a1-3)]GlcNAc(b1-3)GalNAc
# Outline: as §1
# [27] = biological target: Neu5Ac(a2-3)Gal(b1-4)[Fuc(a1-3)]GlcNAc(b1-6)[Neu5Ac(a2-3)Gal(b1-3)]GalNAc
# Outline: as §1
# [28] = biological target: Neu5Ac(a2-3)GalNAc(b1-4)GlcNAc
# Outline: as §1
# [29] = biological target: Neu5Ac(a2-3)[GalNAc(b1-4)]Gal(b1-4)GlcNAc(b1-3)GalNAc
# Outline: as §1
# [30] = biological target: Neu5Ac(a2-3)[Neu5Ac(a2-6)]GalNAc
# Outline: as §1
binder,measurement,setting,value
B1,glycan array binding signal (z-score),[1],-0.354
same,glycan array binding signal (z-score),[2],-0.084
same,glycan array binding signal (z-score),[3],0.768
same,glycan array binding signal (z-score),[4],1.37
same,glycan array binding signal (z-score),[5],-0.842
same,glycan array binding signal (z-score),[6],0.229
same,glycan array binding signal (z-score),[7],3.87
same,glycan array binding signal (z-score),[8],3.37
same,glycan array binding signal (z-score),[9],0.469
same,glycan array binding signal (z-score),[10],4.54
same,glycan array binding signal (z-score),[11],-0.718
same,glycan array binding signal (z-score),[12],0.818
same,glycan array binding signal (z-score),[13],0.014
same,glycan array binding signal (z-score),[14],-0.613
same,glycan array binding signal (z-score),[15],-1.39
same,glycan array binding signal (z-score),[16],-1.26
same,glycan array binding signal (z-score),[17],0.849
same,glycan array binding signal (z-score),[18],4.17
same,glycan array binding signal (z-score),[19],0.303
same,glycan array binding signal (z-score),[20],-0.113
same,glycan array binding signal (z-score),[21],-0.547
same,glycan array binding signal (z-score),[22],-0.813
same,glycan array binding signal (z-score),[23],0.311
same,glycan array binding signal (z-score),[24],-0.941
same,glycan array binding signal (z-score),[25],3.14
same,glycan array binding signal (z-score),[26],8.24
same,glycan array binding signal (z-score),[27],3.1
same,glycan array binding signal (z-score),[28],-0.108
same,glycan array binding signal (z-score),[29],-0.77
same,glycan array binding signal (z-score),[30],-0.361

# From the supplement of paper PMC8728848
